# Screening data from PubChem BioAssay.
# ATXN2 expr inh: inhibitors of ATXN2 expression | 360,000 compounds, 0.72% hits | AID 1745845 | HEK-293 ATXN2-luciferase reporter, luminescence, 24 h | Potency, µM (top dose mostly 57 µM), hits mostly inhibitors; further: nearly all actives have a fitted effect of over 55% in size
#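 ATXN2-luciferase reporter cells (luciferase flanked by upstream and downstream ATXN2 gene portions) were treated 24 h at 37 °C with compounds at up to 57 uM. SteadyGlo luminescence gave expression; GF-AFC fluorescence gave viability.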
# SW480 rereplic: induces DNA re-replication in SW480 colon adenocarcinoma cells; AID 624297; Potency, µM (top dose mostly 46.1 µM), usual class: activators; SW480 DNA re-replication, Hoechst DNA content imaging, 48 h; 340,000 compounds, 1.8% hits; further: nearly all actives have a fitted effect of over 55% in size
#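 Per well, 250 cells were exposed to pinned compound for 48 hr. Nuclear DNA was visualised with Hoechst (40 min, 37 C) and total object intensity recorded by fluorescence scanning.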
# MCF10A rereplic: induces DNA re-replication in MCF 10a normal breast cells. AID 624296. MCF 10A DNA re-replication, Hoechst nuclear intensity, 48 h. Potency, µM (titrated, usually from 46.1 µM), most hits filed as activators. 350,000 compounds, 2.9% hits; further: nearly all actives have a fitted effect of over 50% in size
# S2 tox: viability counter-screen for ATXN expression inhibitors; AID 651635; 400,000 compounds, 0.49% hits; S2 cells (HEK-293 line with an ATXN2-luciferase reporter) viability, CellTiter-Fluor protease fluorescence, 24 h; Potency, µM (titrated, usually from 56.7 µM), usual class: cytotoxic; further: nearly all actives have a fitted effect of over 40% in size
# IL-1B inflam inh: blocks inflammasome-driven IL-1 beta release | THP-1 LPS/ATP IL-1B secretion, AlphaLISA, 16 h; hits give low values | activity change, % at 57.5 µM | 360,000 compounds, 4.7% hits | AID 743279; in the data active means activity change below about -50%; inconclusive means mostly about -30% to -49%
#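 THP-1 cells pretreated 1 hr with compounds (up to 57.5 uM final), then stimulated with LPS (250 ng/mL final) plus ATP (1.25 mM final); secreted IL-1B measured by AlphaLISA after 16 hr, decreased signal indicating inhibition.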
# PINK1 expr mod: modulators of PINK1 expression; Potency, µM (series often up to 76.6 µM), most hits filed as activators; AID 624263; 410,000 compounds, 0.2% hits; PINK1 immunofluorescence, high-content cytometry, 24 h; active means well fitted activation curve with a large enough effect; inconclusive means small, poorly fitted or top-dose-only effect; cell line not stated here; further: nearly all actives have a fitted effect of over 65% in size
#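 Cells are seeded, rested 12 hours, then given compound at five concentrations or DMSO for 24 hours. After fixation, blocking and antibody staining, PINK1 amount and mitochondrial localization are scored; CCCP serves as control.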
# A number is an active result; . = inactive; ? = inconclusive; / = no result shown; [ ] = remark or other dose. A selection: hits, their analogues and other compounds. The true share with any hit is near 7.1%. Unless noted, the call rests on the fitted dose curve; in most records, active means well fitted curve in the direction sought with a large enough effect; inconclusive means small, poorly fitted or top-dose-only effect, or another doubt; inactive means no such curve, though single readings can be large; an effect the other way counts as inactive or inconclusive.
SMILES,ATXN2 expr inh,SW480 rereplic,MCF10A rereplic,S2 tox,IL-1B inflam inh,PINK1 expr mod
O=C(/C(=C/O)N=Nc1ccc(Cl)cc1)c1ccncc1,.,?,?,.,.,.
Cc1cnc(-n2ncc(C(=O)NCCCc3ccncc3)c2C)nc1-c1ccc(F)cc1,/,/,/,.,/,.
Cc1ccc(-n2nnnc2CNC(=O)c2ccc([N+](=O)[O-])o2)cc1C,.,13µM,?,?,-101.7,.
CSc1nc2ccccc2cc1/C=C(\C#N)c1ccccc1,.,?,13µM,.,.,.
CCC1NC(=S)N(C2CCCCC2)C1=O (centres undefined),.,.,.,.,.,.
O=c1cc(N2CCN(c3ccc(F)cc3)CC2)[nH]c(=O)n1C1CCCCC1,?,.,.,.,.,.
CCCN(CCC)CCCNC(=O)c1cc2c(-c3ccc(Cl)cc3)nn(C)c2s1,?,/,/,25µM,/,.
COc1ccc(C(=O)Nc2nc(-c3nnn(-c4ccc(F)cc4F)c3C)ns2)cc1,11.2µM,/,/,?,/,.
O=C(Cc1cccs1)N1CCN=C1SCc1ccc(Br)cc1,.,.,?,.,-101.5,.
CCC1=Nc2cc(C(=O)NCCCOC)ccc2Sc2ccccc21,.,1.3µM,?,?,.,.
CC(CNC(=O)c1ccc2c(c1)nc1n2CCCCC1)c1ccccc1 (centres undefined),/,/,/,/,/,.
COc1ccccc1-c1nnc(NC(=O)c2ccc(S(=O)(=O)N(C)Cc3ccccc3)cc2)o1,?,21µM,?,?,.,.
CCn1c(=N)n(CC(=O)c2ccc(Br)s2)c2ccccc21,.,.,.,?,.,.
CC(C)C(N)c1csc(Nc2ccc(C(=O)c3ccccc3)cc2)n1 (centres undefined),?,/,/,?,-60,.
Cc1cc(C(=O)NNC(=O)[C@H](C)NC(=O)c2ccc(Br)cc2)c(C)o1,.,.,.,.,.,.
CCN(C(=O)c1cc2c(=O)[nH]c3ccc(C)cc3c2s1)c1ccc(F)cc1,.,?,16.4µM,.,.,.
O=C(O)Cc1ccc(NC(=O)c2ccc(NC(=O)c3ccco3)cc2)cc1,.,.,.,.,.,?
O=c1c2cc(Cl)cc(Cl)c2nc2n1CCC2,.,.,?,.,.,.
COc1cc(/C=C/c2cc[n+](C)c3ccccc23)cc(OC)c1OC,/,/,/,/,/,.
CCOC(=O)c1cc2c(ccn2C)n1CC(=O)N(Cc1ccccc1)c1ccc(F)cc1,.,.,?,.,.,.
Cc1cc(/C=N/n2cnnc2)c(C)n1-c1ccc(OCc2ccc(F)cc2)cc1,?,.,.,.,-80.4,/
Cc1cc(NCCCN(C)C)n2nc(-c3cccs3)cc2n1,.,.,.,.,-109.5,?
Cc1ccc(-n2c(=O)c3oc4ccccc4c3n(Cc3ccccc3)c2=O)cc1C,.,/,/,.,/,.
O=C(NCCN1CCOCC1)c1cc(-c2ccccc2)nc2ccccc12,/,/,/,.,.,.
CC1=Nc2ccccc2/C1=C/c1c(C)[nH]c2ccccc12,.,10.3µM,0.82µM,.,-71.9,.
SMILES,ATXN2 expr inh,SW480 rereplic,MCF10A rereplic,S2 tox,IL-1B inflam inh,PINK1 expr mod
O=C(Nc1cccc(Cl)c1)OC1CCCCc2cccnc21 (centres undefined),.,.,.,.,-80,.
COc1ccc2oc3cc(C)[n+]([O-])c(-c4ccc(C)cc4)c3c2c1,.,?,.,.,.,.
CCc1cccc(NC(=O)C2CCN(C(=O)c3cnn(-c4ccccc4)c3-n3cccc3)CC2)c1,?,/,/,?,/,.
Cc1ccc(C)c(NC(=O)c2cccc(Oc3ccc([N+](=O)[O-])cc3Cl)c2)c1,/,.,.,.,?,.
CCc1ccc(NC(=O)CC2C(=O)N(c3cccc(OC)c3)C(=O)N2Cc2ccc(F)cc2)cc1 (centres undefined),/,/,/,/,/,.
CCCCCCCCN1C(=O)[C@H](CC(=O)NCC2CCCCC2)C[C@@]2(C(=O)OCC)CCCC=C12,?,/,/,?,-51,?
COc1ccccc1-c1cn[nH]c1-c1ccc(OCc2ccccc2F)cc1O,?,?,7.31µM,?,-101.0,.
CCN1CCN(S(=O)(=O)c2ccc(Cl)c(C(=O)Nc3ccccc3N3CCCC3)c2)CC1,.,6.51µM,?,?,.,.
CCC(C)NC(=O)c1ccc2c(=O)n3c(nc2c1)CCCCC3 (centres undefined),.,/,/,.,/,.
ClCc1nnc(-c2ccccc2)o1,/,?,?,?,-87.8,.
CCNC(=S)N1N=C2c3ccccc3CCC2C1c1ccc(F)cc1 (centres undefined),.,.,6.51µM,.,.,.
CCOC(=O)c1c(C)[nH]c(C(=O)C(C)Cl)c1C (centres undefined),.,.,?,.,-100.5,.
CC(CNC(=O)c1cnn(-c2ccc(F)cc2)c1-n1cccc1)c1ccccc1 (centres undefined),.,/,/,.,/,.
Cc1cccc(Sc2ccc([N+](=O)[O-])cc2[N+](=O)[O-])n1,/,.,?,.,-171.3,.
Cc1ccc2c(C)c(C(=O)N(Cc3ccc(N(C)C)cc3)Cc3ccco3)oc2c1C,/,/,/,/,/,.
Cc1ccc(-c2csc(=Nc3cccnc3)n2CCCN2CCCC2=O)cc1C,.,.,.,.,-51,.
Cc1ccc(OCC(=O)NCC2(N3CCOCC3)CCCCC2)cc1C,/,/,/,/,/,.
COc1cccc(NC(=O)c2oc3ccccc3c2NC(=O)c2cc3ccccc3o2)c1,.,/,/,.,/,.
CC1CCN(C(=O)C(C)OC(=O)c2ccc(S(C)(=O)=O)c([N+](=O)[O-])c2)CC1 (centres undefined),/,/,/,/,/,.
Cc1cc(Cl)ccc1C(=O)C1CCCN(C(=O)c2cc(C(C)C)no2)C1 (centres undefined),.,.,.,.,.,.
Oc1ccc(COCc2ccccc2)c2cccnc12,.,3.26µM,?,.,.,.
CCCCc1c(-c2ccccc2OC)ncn1Cc1cccc(-c2ccccc2)c1,28.2µM,/,/,?,-97.7,?
O=C(NNC(=O)C12CC3CC(CC(C3)C1)C2)c1ccccn1,?,?,?,?,-97,.
COc1ccc(CCNC[C@@H](O)c2ccc(O)cc2)cc1OC,/,.,.,/,/,/
CNC(=O)c1cc(Nc2nnc(-c3ccc(C)c(S(N)(=O)=O)c3)c3ccccc23)ccc1OC,.,.,.,.,-74,.
CC(O)CNCCCOc1ccc(Cl)cc1C(C)(C)C (centres undefined),34µM,.,.,?,-66,.
O=C(CN1C(=O)/C(=C/c2ccccc2Cl)SC1=S)NC1C=CS(=O)(=O)C1 (centres undefined),.,.,.,.,-79,.
CCc1ccc(-c2nc(CS(=O)CC(=O)NCCN3CCCCCC3)c(C)o2)cc1 (centres undefined),.,.,.,.,-56,.
CCOC(=O)/C(=C/c1c(C)n(C)c2ccc([N+](=O)[O-])cc12)C(C)=O,.,?,15µM,?,-104,.
